# According to PubChem BioAssay (NCATS):
# “And” between values parts separate entries of the source, which are not always exact repeats. Identical values can stand only once. Inconclusive results are not listed. The source made the active and inactive calls. Unless noted, calls follow the shape of the dose curve; as a rule, active = well fitted curve in the direction sought with a large enough effect; inconclusive = small, poorly fitted or top-dose-only effect, or another doubt; inactive = no such curve, though single readings can be large; an effect the other way counts as inactive or inconclusive.
# Tests used:
# [1] = qHTS Assay for Identification of Small Molecule Antagonists for NFkB Signaling Pathway. (AID 624479; calls by dose curve;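 also: pathway stimulated with TNF alpha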; also: potency is read from the fitted curve at half-maximal effect)
# [2] = Cell Proliferation Assay against the HBL1 Cell Line (AID 651646); conditions: HBL1 DLBCL cells; at 46.1 µM (top of the series) unless noted;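 also: cells exposed to compound for 48 h before reading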
# Outline: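 CellTiter-Glo luminescence after 48 h compound exposure at 37C gives percent activity, with DMSO as 100% and 9.2 uM bortezomib final as 0%. Cells: 500 log-phase HBL1 per well, RPMI plus 5% FBS.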
# [3] = Cell Proliferation Assay against the TMD8 Cell Line (Caspase readout at 16 hrs) (AID 651712); also: potency is read from the fitted curve at half-maximal effect
# Outline: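 Caspase-Glo luminescence measured apoptosis after a 16 h, 37 C compound exposure of TMD8 cells (500 cells/well, 5% FBS RPMI). DMSO set 0% and bortezomib at 9.2 uM final set 100% activity.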
# [4] = biological target: Tyrosine-protein kinase Yes (Homo sapiens) (UniProt P07947); assay: qHTS for small molecule inhibitors of Yes1 kinase: Primary Screen (AID 686947); also: nearly all actives have a fitted effect of over 60% in size; also: potency is read from the fitted curve at half-maximal effect
# Outline: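 ADP-Glo luminescence reports ADP formed by 4 nM Yes1 phosphorylating poly(E4Y) (0.3 mg/mL) with 0.1 mM ATP for 60 min at room temperature, following 20 min compound preincubation; normalised between DMSO wells with and without enzyme.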
# [5] = qHTS for small molecule inhibitors of Yes1 kinase: Counter Assay (AID 686950);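 also: no kinase present so only ADP-Glo detection of a fixed ADP amount is tested; luminescence from ADP-Glo reporting ADP in a fixed ATP and ADP mixture; 0% = DMSO wells with ATP plus ADP and -100% = ATP-only wells without ADP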
# Outline: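 ADP-Glo luminescence read after a 60 min room-temperature incubation of compound with an ATP/ADP mix (0.08 mM/0.02 mM) and no kinase, following a 20 min compound preincubation. Signal scaled between ATP+ADP (max) and 0.1 mM ATP-only (min) wells; Tris pH 7.5, Mg2+, DTT.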
# [6] = Cell Proliferation Assay against the TMD8 Cell Line (Caspase readout at 8 hrs) (AID 651713);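 also: 0% = DMSO and 100% = 9.2 µM bortezomib caspase signal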
# Outline: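 Caspase 3/7 activation in ABC DLBCL TMD8 cells is measured by luminescence after an 8 h compound exposure at 37C. Relative light units are scaled between DMSO (0%) and 9.2 uM final bortezomib (100%).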
# [7] = qHTS assay for small molecule agonists of the antioxidant response element (ARE) signaling pathway (AID 651741; active = well fitted activation curve with a large enough effect in the signal ratio; the % refers to the signal ratio; also: potency is read from the fitted curve at half-maximal effect; as to activation: % of control where 0% means no effect)
# Outline: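 Beta-lactamase reporter under ARE control in HepG2 cells, 2,000 per well, was induced by 16 h compound treatment at 37 C. Read-out was fluorescence from LiveBLAzer B/G FRET substrate after 2 h at room temperature.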
# [8] = qHTS assay for small molecule activators of the p53 signaling pathway (AID 651743; active = well fitted activation curve with a large enough effect in the signal ratio, not every such curve was filed as active; the % refers to the signal ratio; also: % of control where 0% means no effect); conditions: HCT-116 p53RE-bla, beta-lactamase FRET ratio, 16 h; activation: stronger effect = higher value
# Outline: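 After 16 hours compound treatment at 37 C, HCT-116 cells stably expressing p53RE-driven beta-lactamase were loaded with LiveBLAzer B/G FRET substrate for 2 hours at room temperature. Fluorescence intensity served as the p53 activation read-out.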
# [9] = biological target: Tumor necrosis factor (Homo sapiens) (UniProt P01375); assay: qHTS assay to identify small molecules that stimulate Tumor Necrosis Factor-alpha (TNF-alpha) secretion (AID 651757; active = well fitted curve in the direction sought with a large enough effect in the signal ratio; the % refers to the signal ratio; also: 0% is about no effect)
# Outline: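 Human monocytic THP-1 cells are plated, treated with compound and held at 37 C for 17 hrs. Labeled anti-TNF-alpha antibody mixture is then added; after 3 hr at room temperature, TR-FRET signal reports secreted TNF-alpha.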
# [10] = qHTS assay for environmental chemicals that activate the Aryl hydrocarbon Receptor (AhR) signaling pathway (AID 651777); conditions: 1A2-DRE human hepatoma cells, luciferase, 24 h; stronger effect = higher value; also: % of control where 0% means no effect; nearly all actives have a fitted effect of over 15% in size
# Outline: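 Human hepatoma 1A2-DRE cells stably carrying a DRE/CYP1A2 promoter–luciferase reporter, 1,200 cells/well, exposed to compound 24 hr at 37 C. Luciferase read by One-Glo luminescence after 30 min at room temperature; increased signal marks AhR activation.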
# [11] = biological target: Peroxisome proliferator-activated receptor alpha (Homo sapiens) (UniProt Q07869); assay: qHTS assay for small molecule agonists of the peroxisome proliferator-activated receptor alpha (PPARalpha) signaling pathway (AID 651778); conditions: PathHunter PPARalpha complementation, chemiluminescence, 6 h; max response: stronger effect = higher value; also: % of control where 0% means no effect
# Outline: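 Chemiluminescence from complemented enzyme reported PPARalpha activation in cells after 6 hr of compound treatment at 37 C. The detection reagent was incubated for 60 min at room temperature, and compounds were scored as agonists.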
# [12] = biological target: Nuclear receptor ROR-gamma (Homo sapiens) (UniProt P51449); assay: qHTS assay for small molecule antagonists of the retinoid-related orphan receptor gamma (ROR-gamma) signaling pathway (AID 651802);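 also: CHO cells with doxycycline-induced ROR-gamma expression; % is scaled to controls: 0 for no effect and ±100 for the full control effect; nearly all actives have a fitted effect of over 60% in size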
# Outline: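 Steps: cells dispensed; compound or DMSO transferred by pin tool; doxycycline added to induce the ROR response element-driven luciferase; plates held 16hr at 37C; ONE-Glo added and luminescence measured.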
# [13] = qHTS assay for small molecule agonists of the antioxidant response element (ARE) signaling pathway measured by Nrf2-dependant transcriptional activity - cell viability counter screen (AID 720653; active = well fitted curve in the direction sought with a large enough effect in the repeat runs; an effect the other way counts as inactive or inconclusive; also: % is scaled to controls: 0 for no effect and ±100 for the full control effect); conditions: ARE-bla HepG2 viability, CellTiter-Glo ATP luminescence, 16 h; stronger effect = lower value
# Outline: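 Cytotoxicity counter screen: intracellular ATP quantified by CellTiter-Glo luminescence in the same ARE-bla HepG2 plates, after 16 h compound exposure and a 2 h beta-lactamase substrate step.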
# [14] = qHTS assay for small molecule activators of the nuclear factor-kappa B (NF-kB) signaling pathway (AID 651749; active = well fitted activation curve with a large enough effect in the signal ratio; the % refers to the signal ratio; also: % of control where 0% means no effect); conditions: NF-kB-bla ME-180 cells, beta-lactamase FRET ratio, 16 h; stronger effect = higher value
# Outline: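 Activation measured after 16 hr compound treatment at 37C, 5% CO2, of 2,000 ME-180 cells/well stably expressing an NF-kB response element–driven beta-lactamase reporter, via FRET-disruption fluorescence.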
# [15] = qHTS assay to identify small molecules that stimulate interleukin-8 (IL-8) secretion (AID 651758; active = well fitted activation curve with a large enough effect in the signal ratio; the % refers to the signal ratio; also: 0% is about no effect)
# Outline: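 Secreted IL-8 measured homogeneously by TR-FRET (two labelled anti-IL-8 antibodies, 1-3 h at room temperature) after a 16 h, 37 C compound treatment of THP-1 cells at 2000 cells/well.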
# [16] = qHTS assay for small molecule disruptors of the mitochondrial membrane potential - 1 hr assay (AID 651754; calls by dose curve; also: % is scaled to controls: 0 for no effect and ±100 for the full control effect; nearly all actives have a fitted effect of over 35% in size)
# Outline: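 Loss of mitochondrial potential shifts the cationic dye from red mitochondrial aggregates to green cytoplasmic monomers. Cells (HepG2) are treated with compound for 1 hr before a 30 min dye incubation at 37C.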
# [17] = qHTS assay for small molecule disruptors of the mitochondrial membrane potential - 5 hr assay (AID 651755; calls by dose curve; also: % is scaled to controls: 0 for no effect and ±100 for the full control effect; nearly all actives have a fitted effect of over 40% in size)
# Outline: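 Membrane-potential dye readout: red aggregate (540 ex/590 em) versus green monomer (490 ex/535 em) fluorescence after 30 min dye loading, following 5 hr compound exposure at 37C of overnight-plated HepG2 cells.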
# Chain of Nuclear receptor ROR-gamma (Homo sapiens) (P51449 whole entry, looked up): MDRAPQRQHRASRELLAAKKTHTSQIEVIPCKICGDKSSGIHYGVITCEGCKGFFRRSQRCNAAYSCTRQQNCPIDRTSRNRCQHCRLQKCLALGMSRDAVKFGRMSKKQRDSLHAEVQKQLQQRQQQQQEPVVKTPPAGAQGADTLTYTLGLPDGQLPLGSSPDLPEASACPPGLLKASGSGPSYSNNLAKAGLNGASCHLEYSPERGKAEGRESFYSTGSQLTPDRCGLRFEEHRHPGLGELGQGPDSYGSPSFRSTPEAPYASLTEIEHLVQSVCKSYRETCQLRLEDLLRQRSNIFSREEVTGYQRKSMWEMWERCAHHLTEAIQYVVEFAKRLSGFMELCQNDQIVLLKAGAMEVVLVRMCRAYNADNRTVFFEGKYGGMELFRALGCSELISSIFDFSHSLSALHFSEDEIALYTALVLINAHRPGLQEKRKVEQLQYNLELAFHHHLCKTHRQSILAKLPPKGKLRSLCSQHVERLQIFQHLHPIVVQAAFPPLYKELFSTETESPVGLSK
# Chain of Peroxisome proliferator-activated receptor alpha (Homo sapiens) (Q07869 whole entry, looked up): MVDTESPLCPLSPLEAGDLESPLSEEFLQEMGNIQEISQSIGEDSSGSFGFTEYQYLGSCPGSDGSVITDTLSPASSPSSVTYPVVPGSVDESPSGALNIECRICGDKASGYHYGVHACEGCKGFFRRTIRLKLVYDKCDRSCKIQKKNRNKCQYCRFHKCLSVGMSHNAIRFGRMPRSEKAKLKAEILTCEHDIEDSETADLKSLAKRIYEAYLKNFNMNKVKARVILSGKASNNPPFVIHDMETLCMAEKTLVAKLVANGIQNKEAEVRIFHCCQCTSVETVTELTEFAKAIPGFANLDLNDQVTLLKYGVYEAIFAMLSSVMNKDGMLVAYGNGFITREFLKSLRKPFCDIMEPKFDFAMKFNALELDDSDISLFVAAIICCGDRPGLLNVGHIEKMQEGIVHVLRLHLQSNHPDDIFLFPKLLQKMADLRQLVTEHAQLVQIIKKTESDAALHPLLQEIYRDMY
# Chain of Tumor necrosis factor (Homo sapiens) (P01375 whole entry, looked up): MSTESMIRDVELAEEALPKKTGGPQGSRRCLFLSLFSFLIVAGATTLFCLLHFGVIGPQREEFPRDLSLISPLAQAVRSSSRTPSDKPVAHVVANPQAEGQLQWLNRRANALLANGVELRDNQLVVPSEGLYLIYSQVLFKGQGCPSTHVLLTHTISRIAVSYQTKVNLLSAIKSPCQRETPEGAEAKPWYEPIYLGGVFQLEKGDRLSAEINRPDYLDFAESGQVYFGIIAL
# Chain of Tyrosine-protein kinase Yes (Homo sapiens) (P07947 whole entry, looked up): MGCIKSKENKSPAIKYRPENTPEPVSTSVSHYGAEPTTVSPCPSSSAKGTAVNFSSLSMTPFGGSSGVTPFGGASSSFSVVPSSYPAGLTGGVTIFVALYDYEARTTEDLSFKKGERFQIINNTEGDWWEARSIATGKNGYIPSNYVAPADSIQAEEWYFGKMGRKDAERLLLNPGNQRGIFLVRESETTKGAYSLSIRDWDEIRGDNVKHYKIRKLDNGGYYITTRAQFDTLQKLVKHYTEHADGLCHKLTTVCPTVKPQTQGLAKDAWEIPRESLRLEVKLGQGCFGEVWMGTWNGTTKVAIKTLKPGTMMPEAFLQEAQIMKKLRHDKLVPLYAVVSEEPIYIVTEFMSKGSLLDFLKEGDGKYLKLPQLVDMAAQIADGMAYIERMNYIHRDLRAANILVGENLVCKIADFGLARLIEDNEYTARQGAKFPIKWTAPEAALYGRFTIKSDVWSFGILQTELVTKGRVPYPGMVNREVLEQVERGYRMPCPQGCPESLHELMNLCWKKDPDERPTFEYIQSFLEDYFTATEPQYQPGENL
compound,measurement,setting,value
NC(=O)Nc1cc(-c2ccc(CN3CCOCC3)c(F)c2)sc1C(=O)N[C@H]1CCCNC1,Potency,[1],4730 nM (active)
same,"viability, percent of control",[2],10.1%
same,Potency,[3],46.9 nM (active)
same,Potency,[4],0.2 nM (active)
same,outcome,[5],inactive
CCC1(Cc2ccc(N)cc2)CCC(=O)NC1=O (stereo unspecified),Potency,[1],inactive
same,"viability, percent of control",[2],97.3% [at 92.2 µM]
same,Potency,[3],inactive
same,Potency,[6],inactive
same,Potency,[4],inactive
same,outcome,[5],inactive
CCCCCCCC(=O)O,Potency,[7],inactive
same,activation,[8],-2.15% (inactive) and 0.705% (inactive)
same,outcome,[9],inactive
same,activation,[10],0.292% (inactive) and -0.546% (inactive)
same,max response,[11],-0.533% (inactive) and 5% (inactive)
same,outcome,[12],inactive
same,max response,[13],3.78% (inactive) and 1.59% (inactive)
Cc1nnc(C(C)C)n1C1CC2CCC(C1)N2CC[C@H](NC(=O)C1CCC(F)(F)CC1)c1ccccc1 (stereo partly specified),Potency,[1],inactive
same,"viability, percent of control",[2],87.3%
same,Potency,[3],inactive
same,Potency,[6],inactive
same,outcome,[5],inactive
C[C@H]1C[C@H]2[C@@H]3CCC4=CC(=O)C=C[C@]4(C)[C@@]3(F)[C@@H](O)C[C@]2(C)[C@@]1(O)C(=O)CO,activation,[8],-9.59% (inactive)
same,activation,[14],-3.68% (inactive)
same,activation,[10],-2.62% (inactive)
same,max response,[11],-0.118% (inactive)
same,max response,[13],-19.2% (inactive)
IC(I)I,Potency,[7],68600 nM (active)
same,activation,[8],-2.94% (inactive) and -3.68% (inactive)
same,outcome,[9],inactive
same,Potency,[15],inactive
same,activation,[10],3.72% (inactive)
same,max response,[11],-6.19% (inactive) and -2.33% (inactive)
same,max response,[13],1.96% (inactive) and -3.08% (inactive)
CC1=C2[C@@H]([C@H](C)CC[C@H]2/C=C(\C)C(=O)O)[C@H](O)C1,Potency,[7],inactive
same,activation,[8],-3.64% (inactive)
same,activation,[14],-0.741% (inactive)
same,outcome,[16],inactive
same,outcome,[17],inactive
same,outcome,[9],inactive
same,Potency,[15],inactive
same,activation,[10],1.08% (inactive)
same,max response,[11],-2.98% (inactive)
same,outcome,[12],inactive
same,max response,[13],-8.96% (inactive)
Nc1ccn([C@H]2CS[C@@H](CO)O2)c(=O)n1,Potency,[7],inactive
same,activation,[8],-1.09% (inactive)
same,activation,[14],-1.13% (inactive)
same,outcome,[16],inactive
same,outcome,[17],inactive
same,outcome,[9],inactive
same,activation,[10],0.73% (inactive)
same,max response,[11],-3.53% (inactive)
same,outcome,[12],inactive
same,max response,[13],4.54% (inactive)
